# Laboratory results from PubChem BioAssay AID588342 (National Center for Advancing Translational Sciences (NCATS), 2011).
# The campaign covered roughly 360,000 compounds. About 25,000 (6.9%) were called active. Another 9% or so got no clear call; they are omitted. This is one part of a sample in which actives are shown more often than they occur. A number with no mark means an inactive call. Calls follow the shape of the dose curve; as a rule, active = well fitted inhibition curve with a large enough effect; inconclusive = small, poorly fitted or top-dose-only effect; inactive = flat fitted curve, though single readings scatter.
# Molecular target: Luciferin 4-monooxygenase (Photinus pyralis) (UniProt P08659)
# Assay: qHTS profiling assay for firefly luciferase inhibitor/activator using purifed enzyme and Km concentrations of substrates (counterscreen for miR-21 project); also: nearly all actives have a fitted effect of over 55% in size;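 as to activity change, negative = inhibition: plate controls were vehicle for no effect and reference inhibitor for full effect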
# Conditions: purified FLuc, luminescence inhibition; series mostly up to 57.5 µM; activity change, negative = inhibition: at the top concentration
# Source text: MLPCN Grant: 1 R21 NS059478-01 (miR-21 grant) Assay Provider: NCGC NCGC Assay Overview: Firefly (Photinus pyralis) luciferase is one of the most commonly used transcriptional reporters for a number of reasons. It is considered one of the more dynamically responsive reporters -that is, responsive to changes in reporter transcription - as it requires no post-translational modifications and is enzymatically active directly after protein synthesis (Wood, 1998). Additionally, the half-life of the luciferase protein is short relative to other reporter-gene products (Wood, 1995). Whereas reporters with long half-lives potentially allow for increased signal due to accumulation of reporter-gene product, once accumulated in the cell, dynamic changes in reporter-gene expression may be difficult to detect(Fan and Wood, 2007; Almond et al., 2004). It has been shown that wild-type P. pyralis luciferase has a half-life of approximately […] hours in mammalian cells (Thompson et al., 1991). Firefly luciferase reporter-gene assays are also generally considered one of the most sensitive assay types (Wood, 1995; Wood, 1998). Although light produced in a bioluminescence reaction is of lower intensity than that produced during fluorescence emission, this is offset by little to no background light inherent to luminescent assays. Thus the luciferase reporter can be expressed at much lower levels than fluorescent proteins while still providing robust signal. # However, it was initially observed, in 1991, by Thompson et al., that compounds that resemble the substrates of firefly luciferase (FLuc) can act as competitive inhibitors of the enzyme, and that these compounds, upon interaction with luciferase in the cell, can actually stabilize the protein and increase its half-life. Accumulated intracellular FLuc protein can be measured as an increase in luminescence signal, upon addition of detection reagents (which contain high concentrations of FLuc substrates) commonly used in high-throughput screening. In cell-based reporter gene assays that use FLuc as the reporter gene to quantitate the potential influence of a given compound against the target biology, this apparent increase in luminescence can mistakenly be interpreted as identification of a compound that is active against the target of interest. This is the case for the miR-21 FLuc reporter gene assay used to identify inhibitors of the miR-21 pathway (PubChem AID 2289) - compounds of interest will inhibit miR-21 biogenesis/expression or activity, and are identified by causing an increase in luminescence, due to increased FLuc translation. However, FLuc inhibitory compounds that stabilize the FLuc protein will give an identical read-out, making it difficult to distinguish compounds that are active against the target from those active against FLuc. Previous profiling work to determine the prevalence of compounds that affect FLuc enzymatic activity (PubChem AID 411) identified that ~3% of the MLSMR library (then at ~72K) inhibited FLuc. […] Since the MLSMR had grown to ~350K compounds, and since it was expected that a significant percentage of compounds found active in the miR-21 FLuc assay would be FLuc inhibitors, the library was screened for activity against FLuc using a biochemical assay of purified FLuc and KM concentrations of FLuc substrates (D-luciferin and ATP).
# NCGC Assay Protocol Summary: Reagents: 50mM Tris acetate, pH 7.5; 10mM Mg acetate; 10uM D-luciferin (Sigma #L9504); 10uM ATP; 0.01% Tween-20; 0.05% BSA; 10nM P. pyralis luciferase (Sigma #L9506) Control compounds used were two known firefly luciferase inhibitors (compounds (2) and (5) in Auld et al., 2010), and DMSO. […]
# Luciferin 4-monooxygenase (Photinus pyralis), sequence (P08659 whole entry, looked up): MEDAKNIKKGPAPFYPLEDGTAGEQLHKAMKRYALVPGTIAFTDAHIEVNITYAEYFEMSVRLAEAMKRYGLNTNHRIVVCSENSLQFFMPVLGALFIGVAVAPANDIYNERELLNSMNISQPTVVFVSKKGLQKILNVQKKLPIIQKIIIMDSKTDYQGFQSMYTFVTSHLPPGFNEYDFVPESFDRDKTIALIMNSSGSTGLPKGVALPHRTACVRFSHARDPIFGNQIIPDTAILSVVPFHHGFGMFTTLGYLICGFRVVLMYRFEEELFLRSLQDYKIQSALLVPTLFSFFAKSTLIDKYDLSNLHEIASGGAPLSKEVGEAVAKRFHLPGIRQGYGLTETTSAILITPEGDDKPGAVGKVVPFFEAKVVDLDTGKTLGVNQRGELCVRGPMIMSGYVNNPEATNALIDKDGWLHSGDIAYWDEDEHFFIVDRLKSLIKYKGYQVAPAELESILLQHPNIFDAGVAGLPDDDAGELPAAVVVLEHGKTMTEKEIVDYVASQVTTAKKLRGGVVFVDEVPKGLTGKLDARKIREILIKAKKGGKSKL
SMILES,"activity change, negative = inhibition",Potency
O=C(O)CCn1cc(C=C2C(=O)NC(=S)NC2=O)c(-c2cccc(Br)c2)n1,–,21.3 µM (active)
Cc1ccc(NC(=O)N(Cc2ccc3c(c2)OCO3)C2CCN(Cc3ccccc3)CC2)cc1F,1.32%,–
O=C1NC(=O)N(Cc2ccco2)C(=O)/C1=C\c1ccc(-c2ccc(F)cc2)o1,–,10.7 µM (active)
O=C(OCC(=O)c1cccs1)C1=COCCO1,–,23.9 µM (active)
Cc1cc(/C=C2/C(=O)NC(=O)N(Cc3ccco3)C2=O)c(C)n1-c1ccc(C(=O)O)cc1,-2.68%,–
CN(C)CC1CCCCC1=O (stereo not given),3.35%,–
CC(C)Oc1ccc(NC(=O)c2cc3ccccc3o2)cc1,–,1.51 µM (active)
COC(=O)C1=C(c2ccc(F)cc2OCc2ccccc2)C[C@@H]2CC[C@H]1N2C(=O)NCc1ccc2[nH]ccc2c1,-0.247%,–
CCCCCn1c(=O)c(C(=O)NCc2ccccc2)c(O)c2ccccc21,-0.847%,–
O=C(O)c1ccccc1NC(=O)C1C2CCC(O2)C1C(=O)O (stereo not given),-1.49%,–
O=[N+]([O-])c1ccc(C2C3C(c4ccccc4)=NC4(CCCCC4)N32)cc1 (stereo not given),7.73%,–
C[C@@]1([C@@H](NP(=O)(c2ccccc2)c2ccccc2)c2ccccc2)C[C@H]1CCO,-16.7%,–
O=C(Nc1cccc(OC(=O)N2CCCCC2)c1)N1CCOCC1,-6.21%,–
Cn1cc(C(=O)OCC(=O)N2CCCC2)c2ccccc21,-4.49%,–
C=CCN1C(=O)NC(=O)/C(=C/c2ccc(OCC(=O)Nc3ccc(C)cc3)cc2)C1=O,–,21.3 µM (active)
CCN1C(=O)C(=Cc2c(C)n(CC(=O)NCC3CCCO3)c3ccccc23)C(=O)N(CC)C1=S (stereo not given),-22%,–
CC/C(=N\NC(=O)c1ccccc1O)c1c(O)n(Cc2ccccc2)c(=O)[nH]c1=O,–,9.53 µM (active)
CC(=O)Nc1ccc(C(=O)C(Cc2ccccc2)N(C)C)cc1 (stereo not given),0.596%,–
COC(=O)C1=C(c2ccc(C(C)=O)cc2)C[C@@H]2CC[C@H]1N2C(=O)NCCNC(C)=O,2.93%,–
Cc1ccc(NN=C2C(=O)OC(C)(C)OC2=O)c(C)c1,–,9.53 µM (active)
CCOC(=O)C1=C(C)OC(N)=C(C(=O)OC)C12C(=O)Nc1ccc(Br)cc12 (stereo not given),7.3%,–
CC(=O)Cc1ccc(OC(C)C)cc1,4.48%,–
Cn1c(O)c(C=NCCN2CCNCC2)c(=O)n(C)c1=O,5.53%,–
Cn1c(O)c(C=Nc2ccc3c(c2)CCC3)c(=O)n(C)c1=O,–,3.38 µM (active)
O=C1NC(=O)N(c2ccccc2)C(=O)/C1=C/c1ccc([N+](=O)[O-])s1,–,26.9 µM (active)

SMILES,"activity change, negative = inhibition",Potency
CSC1=NP(=S)(SC)N(C)c2nc3n(c21)CCC3 (stereo not given),2.17%,–
CN(C)C(=O)Oc1ccc(OCc2cccc[n+]2C)cc1,5.09%,–
O=C1NC(=O)C(C/C=C/c2ccccc2)C(=O)N1,-2.71%,–
COc1cc(-n2c(=S)[nH]c3ccc(C)cc3c2=O)c(Cl)cc1Cl,-15%,–
CC1=C(C(=O)Nc2ccccc2)S(=O)(=O)CCO1,2.71%,–
NC(=O)Cn1cc(C(=O)c2ccccc2F)c2ccccc21,-2.49%,–
CCC(=NCc1ccco1)c1c(O)n(Cc2ccccc2)c(=O)[nH]c1=O,9.59%,–
Cc1nc2ccccn2c1P(=S)(N1CCCCC1)N1CCCCC1,6.82%,–
Cc1cc(C=C2C(=O)NC(=O)NC2=O)c(C)n1-c1ccncc1,-19.9%,–
COC(=O)C1=C(c2ccc(F)cc2OCc2ccccc2)C[C@@H]2CC[C@H]1N2C(=O)NCc1ccc(C(C)(C)C)cc1,1.61%,–
Cc1ccc(C(C)C)c(OCC(=O)N2CCN(CC(=O)N3CCOCC3)CC2)c1,-0.447%,–
c1cc2c(cc1CCNC1CCCCCC1)OCO2,4.17%,–
C=CCN(CC=C)C(=O)Nc1ccc(OCC)cc1,-16.5%,–
CCCCCn1c(=O)c(C(=O)NCc2ccccn2)c(O)c2ccccc21,0.442%,–
Cc1ccc(-n2c(/C=C/c3cccc(C(F)(F)F)c3)nc3ccccc3c2=O)cc1,2.96%,–
O=C1C2(Cl)C3(Cl)C4(Cl)C(Cl)(Cl)C5(Cl)C3(Cl)C1(Cl)C5(Cl)C24Cl (stereo not given),3.33%,–
O=C1NC(=O)N(CCc2ccc(F)cc2)C(=O)/C1=C/C=C/c1ccccc1,-1.25%,–
CC1(C)Cc2c(C#N)c(N3CCNCC3)nc(-c3ccco3)c2CS1,-1.07%,–
Cc1ccc(-c2nc3ccccc3c(=O)n2-c2ccc(Br)cn2)cc1,2.91%,–
CCC(=NCCc1ccccc1)c1c(O)n(C2CCCCC2)c(=O)[nH]c1=O,-0.859%,–
CCC12CCN(CCc3ccccc3)CC1Oc1c(O)cccc12 (stereo not given),6.79%,–
COC(=O)C1=C(c2cccc(OCc3ccccc3)c2)C[C@@H]2CC[C@H]1N2C(=O)NNCc1ccccc1,-1.66%,–
CC(C)CN1CCN(Cc2ccccc2C(F)(F)F)CC1CCO (stereo not given),0.0821%,–
COC(=O)C1=C(c2ccc(F)cc2OCc2ccccc2)C[C@@H]2CC[C@H]1N2C(=O)NCc1ccc(Cl)cc1,-0.957%,–
CCOC(=O)c1c(-c2ccccc2)oc2ccc(OC(=O)N(C)C)cc12,1.44% [at 2.3 µM],–
